# HT1080 IDH1KD tx: toxicity to HT-1080 IDH1 knockdown cells (counter line). 2% of 360,000 active. Potency, µM (highest dose often 46.1 µM), without a hit: at the top dose activity, negative = toxicity, usual class: cytotoxic. HT-1080 IDH1 knockdown viability, ATP luminescence, 48 h;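 also: potency is read from the fitted curve at half-maximal effect; 0% = DMSO wells and -100% = cell-free medium wells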
#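 Cytotoxicity counter-line: IDH1KD HT-1080, 48 h, CellTiter-Glo. Curves classed by r2, magnitude and activity.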
# DT40 TDP1 no CPT: qHTS for Inhibitors of human tyrosyl-DNA phosphodiesterase 1 (TDP1): qHTS in cells in absence of CPT | Potency, µM (doses to about 46.2 µM), inactives show top-dose activity change, negative = growth inhibition, actives largely listed as inhibitors | DT40 Tdp1-/- hTDP1 cells, no CPT, ATP luminescence, 48 h | AID 686978, 2013 | 15% of 420,000 active; also: potency is read from the fitted curve at half-maximal effect; nearly all actives have a fitted effect of over 55% in size
#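 Chicken DT40 Tdp1-/- cells complemented with human TDP1, screened without camptothecin (DMSO vehicle only), 400 cells/well. Compounds pin-transferred, cells incubated at 37 °C for at least 48 hr. Growth read as ATP-dependent luminescence (CellTiter-Glo, 30 min at RT).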
# DT40 TDP1 CPT: growth inhibition of DT40 Tdp1-/-;hTDP1 cells with camptothecin (screen for TDP1 inhibitors); Potency, µM (series often up to 46.2 µM), inactives show at the top dose activity change, negative = growth inhibition, usual class: inhibitors; 12% of 420,000 active; AID 686979; chicken DT40 Tdp1-/-;hTDP1 cells + 20 nM CPT, ATP luminescence, 48 h; also: potency is read from the fitted curve at half-maximal effect; nearly all actives have a fitted effect of over 55% in size
#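 Cell growth measured by CellTiter-Glo luminescence after a minimum 48 h, 37 C compound exposure with 20 nM CPT in Tdp1-knockout DT40 cells stably expressing hTDP1, seeded 400/well; qHTS titration format.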
# IL-1B inflam inh: inhibitors of inflammasome signaling (IL-1 beta secretion). THP-1 LPS/ATP IL-1B secretion, AlphaLISA, 16 h; active compounds read low. activity change, % at 57.5 µM. 4.7% of 360,000 active. AID 743279; in the data active = activity change below about -50%; inconclusive = mostly about -30% to -49%
#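 THP-1 cells pretreated 1 hr with compounds (up to 57.5 uM final), then stimulated with LPS (250 ng/mL final) plus ATP (1.25 mM final); secreted IL-1B measured by AlphaLISA after 16 hr, decreased signal indicating inhibition.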
# uPA generation: cell surface uPA generation inhibition; Potency, µM (titrated, usually from 38.3 µM), for inactives: top-dose activity change, negative = inhibition, usual class: inhibitors; 0.31% of 330,000 active; cell surface uPA generation assay, qHTS; active = well fitted inhibition curve with a large enough effect; inconclusive = small, poorly fitted or top-dose-only effect; inactive = no such curve, though single readings can be large or run the other way; tested in mouse RAW 264.7 cells; also: potency is read from the fitted curve at half-maximal effect; nearly all actives have a fitted effect of over 55% in size
# HT1080-NT tox: kills 2HG-producing HT-1080-NT fibrosarcoma cells | HT-1080-NT fibrosarcoma viability, CellTiter-Glo ATP luminescence, 48 h | 1.6% of 360,000 active | Potency, µM (highest dose often 46.1 µM), for inactives: top-dose activity, negative = less viability, actives largely listed as cytotoxic | AID 686970;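 also: NT is the 2HG producing partner of a matched IDH1 knockdown line; potency is read from the fitted curve at half-maximal effect; 0% = DMSO-treated cells and -100% = media-only wells without cells; nearly all actives have a fitted effect of over 55% in size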
#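 HT-1080-NT fibrosarcoma cells (2HG-overproducing), 750 cells/well in RPMI with 5% FBS, dosed after 2 h and incubated 48 h at 37C. CellTiter-Glo luminescence normalized to DMSO and no-cell wells; concentration-response curves fitted and classed.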
# * marks the source's active call; other numbers are inactive results; ? = inconclusive; / = not tested or not shown; [ ] = dose if it differs, or a comment. Sampled rows, rich in hits. Any-hit rate of the full collection: about 19%. Unless noted, calls follow the shape of the dose curve; as a rule, active = well fitted curve in the direction sought with a large enough effect; inconclusive = small, poorly fitted or top-dose-only effect, or another doubt; inactive = no such curve, though single readings can be large; an effect the other way counts as inactive or inconclusive. Unless noted, % is scaled to controls: 0 for no effect and ±100 for the full control effect.
SMILES,HT1080 IDH1KD tx,DT40 TDP1 no CPT,DT40 TDP1 CPT,IL-1B inflam inh,uPA generation,HT1080-NT tox
CCn1c(N2CCN(CC(=O)c3c(C)n(C)c4ccc(OC)cc34)CC2)nc2c1c(=O)[nH]c(=O)n2C,9%,?,?,/,0%,15%
CN(C)S(=O)(=O)c1ccc2c(c1)nc(CCC(=O)NCC(=O)Nc1ccc(F)c(F)c1F)n2C,-3%,?,-3%,44,/,-16%
Fc1ccccc1COc1ccc(/C=N/NC(=S)NCc2ccccc2)cc1,-7%,13µM*,12µM*,-6,5%,-9%
CC1CCc2ccccc2N1CC(=O)Nc1cccc(S(=O)(=O)N2CCCC2)c1 (stereo not given),-5%,18µM*,16µM*,-25,-10%,-10%
COC(=O)c1ccc2nc(-c3ccccc3)c(Cc3ccsc3)n2c1,-27%,?,21µM*,20,/,?
NC(=O)COC(=O)c1c2c(nc3ccccc13)CCCCC2,-3%,0%,-5%,-11,-4%,0%
COc1ccccc1-n1nc(-c2ccccc2)c2cnc3c(F)cc(F)cc3c21,/,-22%,-9%,/,/,/
CNCCC(=O)N1c2ccccc2CCc2ccc(NC(=O)OC)cc21,9%,?,?,-7,-5%,-12%
Cc1cc(C)c(C#N)c(SCC(=O)c2ccc(Cl)cc2Cl)n1,?,16µM*,?,-93*,-4%,?
COc1ccccc1C1CC(c2ccc(NS(C)(=O)=O)cc2)=NN1S(=O)(=O)c1ccccc1 (stereo not given),-24%,-12%,-13%,?,1%,-15%
C(=N\N(c1ccccc1)c1ccccc1)/c1ccc(N2CCOCC2)s1,6%,?,-36%,-22,1%,0%
CCOCCCNC(=S)NCCCNc1nc2c(C)cc(C)cc2cc1C#N,-5%,18µM*,8.2µM*,-28,-3%,-2%
Cc1cccc(C)c1OCC(=O)NCC1COc2ccccc2O1 (stereo not given),0%,?,-4%,-8,-7%,0%
CNc1ccc(Cl)cc1S(=O)(=O)c1ccccc1[N+](=O)[O-],?,15µM*,-58%,-11,/,?
CCc1ccc(OCC(=O)Nc2ccc(S(=O)(=O)N3CCOCC3)cc2)cc1,-4%,-3%,-8%,-10,-18%,2%
Cc1cc(NC(=O)CSc2nc(-c3cccs3)nc3ccccc23)no1,5.2µM*,1.8µM*,2.3µM*,26,1.8µM*,5.8µM*
O=C1CC(c2ccc(Cl)cc2)Oc2ccc(Cl)cc21 (stereo not given),?,?,?,-87*,-3%,?
O=C(CN1C(=O)CCC1=O)Nc1nc(-c2ccccn2)cs1,-1%,-7%,?,-22,?,-8%
CCC1CN(CCC(=O)N2CCCN(C(=O)c3ccco3)CC2)Cc2cc(OC)ccc2O1 (stereo not given),/,-5%,-9%[9.04 µM],/,/,/
Cc1ccc(C)c(N2CCN(S(=O)(=O)c3cc(C(=O)Nc4cc(Cl)cc(Cl)c4)ccc3F)CC2)c1,/,16µM*,12µM*,/,/,/
COc1ccc(OCCCCn2c(C3CC(=O)N(c4cccc(Cl)c4)C3)nc3ccccc32)cc1 (stereo not given),/,5.8µM*,8.2µM*,/,/,/
CCCCN(Cc1ccccc1)S(=O)(=O)c1cc2c(cc1Br)CC(C)N2C(C)=O (stereo not given),-13%,18µM*,18µM*,0,-4%,-10%
CCC1C(=O)NCCN1Cc1ccc2c(c1)CN(Cc1cc(OC)ccc1OC)CCO2 (stereo not given),/,?,-6%[9.04 µM],/,/,/
COc1ccccc1N(CC(=O)Nc1cc(C)on1)S(=O)(=O)c1ccc(Cl)cc1,-6%,18µM*,18µM*,-13,-4%,-16%
CC(=O)N1CCc2cc(NC(=O)C3(C)CCN3Cc3ccc(C(C)C)cc3)ccc21 (stereo not given),?,?,?,-10,/,?

# Assay outcomes as filed in PubChem.
